Among the test systems are DU-145 prostate; K-562 leukemia; MALME-3M melanoma; MDA-MB-231 breast; RXF 393 renal; SF-268 CNS; SF-295 CNS; SF-539 CNS; UACC-257 melanoma; M14 melanoma.
Common to all, as to test: NCI-60 one-dose screen, 48 h (100 = growth as untreated, 0 = no growth, -100 = all killed)
Holding throughout (conditions): 10 µM unless noted

Compounds without any hit were thinned out: in the full panel of roughly 83,000, 20% have a hit.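 48-hour exposure, single concentration, 96-well plates; percent growth endpoint where 0 means no net growth. Active: below 10.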 Unmarked numbers belong to inactive results. Activity calls are given as the source filed them.

Consider `O=C(/C=C(/C=C/c1cccc2[nH]ccc12)OB(F)F)/C=C/c1cccc2[nH]ccc12`, for which the growth with DU-145 prostate was 2.94% (active); in the test on K-562 leukemia it was -2.54% (active); in the test with MALME-3M melanoma, -26.9% (active); in the test on MDA-MB-231 breast, -10.7% (active); in the test with RXF 393 renal it was -87.2% (active); in the test with SF-268 CNS, 2.01% (active). In addition, the growth in the test with SF-295 CNS was -49.5% (active); in the test on SF-539 CNS it was -25.8% (active); in the test on UACC-257 melanoma, -47.3% (active); with M14 melanoma it was -34.2% (active).

Turning to `CCc1ccc(Oc2cn[nH]c2-c2ccc(OCCc3ccc(F)cc3)cc2O)cc1`, the growth in the test with DU-145 prostate is 90.5%; in the test on K-562 leukemia it was 100%; with MALME-3M melanoma, 95.1%; with MDA-MB-231 breast, 85%; in the test with RXF 393 renal, 111%; in the test on SF-268 CNS, 88.9%. The growth with SF-295 CNS is 99.2%; with SF-539 CNS it was 106%; with UACC-257 melanoma, 93.3%; with M14 melanoma it was 83.1%.

Regarding `Fc1cc(F)cc(C(c2c[nH]c3ccccc23)c2c[nH]c3ccccc23)c1`, the growth was 105% with DU-145 prostate; 118% in the test on K-562 leukemia; 130% in the test with MALME-3M melanoma; 86.6% in the test with MDA-MB-231 breast; 115% with RXF 393 renal; 97.6% with SF-268 CNS. In addition, the growth in the test with SF-295 CNS is 78.6%; in the test with SF-539 CNS it was 106%; in the test on UACC-257 melanoma, 99.8%; with M14 melanoma, 98%.

As to `CCOC(=O)c1c(NC(=O)c2ccc(C(C)C)cc2)sc2c(CN(C)C)c(O)ccc12`, the growth was 78.2% with DU-145 prostate; -31.3% (active) in the test with K-562 leukemia; -45.5% (active) in the test on MALME-3M melanoma; 58.4% with MDA-MB-231 breast; 44.2% in the test with RXF 393 renal; 91.4% with SF-268 CNS. The growth is 4.37% (active) in the test with SF-295 CNS, 75% with SF-539 CNS, 67.3% in the test with UACC-257 melanoma and -64% (active) with M14 melanoma.

For `Cc1noc(C)c1C(=O)OCc1coc2ccccc2c1=O`, the growth was 27.8% in the test with DU-145 prostate; 36.5% in the test on K-562 leukemia; 51.4% in the test with MALME-3M melanoma; 61.2% with MDA-MB-231 breast; 76.5% in the test on RXF 393 renal; 79.8% in the test on SF-268 CNS. The growth with SF-295 CNS is 104%; in the test with SF-539 CNS, 68.5%; in the test on UACC-257 melanoma, 72.2%; in the test with M14 melanoma, 69.1%.

As to `CC/C(=C(/c1ccc(Cl)cc1)c1ccc(OCCN2CCCC2)cc1)c1ccc(OC)cc1`, the growth in the test on DU-145 prostate is 86.3%; with K-562 leukemia, 5% (active); with MALME-3M melanoma, 79.8%; with MDA-MB-231 breast, 80.2%; in the test with RXF 393 renal it was 67%; with SF-268 CNS, 87.1%. In addition, the growth in the test with SF-295 CNS is 66%; in the test with SF-539 CNS it was 82.6%; in the test with UACC-257 melanoma, 74.8%; in the test on M14 melanoma, 50.3%.

With `O=C(OCc1ccc2cccc(O)c2n1)N1CCN(C(=O)c2cc3cc(F)ccc3[nH]2)CC1`, the growth was -83.9% (active) in the test with DU-145 prostate; 1.96% (active) in the test on K-562 leukemia; -93.2% (active) in the test with MALME-3M melanoma; -81.6% (active) in the test with MDA-MB-231 breast; -93.1% (active) with RXF 393 renal; -73.4% (active) with SF-268 CNS. The growth is 54.7% in the test on SF-295 CNS, -98.3% (active) in the test on SF-539 CNS, -41.4% (active) with UACC-257 melanoma and -77.7% (active) in the test on M14 melanoma.

Regarding `COc1ccc(/C=C2\COc3ccc(O)c(O)c3C2=O)cc1`, the growth was 19.4% in the test with DU-145 prostate; 13.4% in the test on K-562 leukemia; -26.3% (active) in the test on MALME-3M melanoma; -11.4% (active) in the test on MDA-MB-231 breast; 2.29% (active) in the test on RXF 393 renal; 2.86% (active) in the test with SF-268 CNS. Moreover, the growth in the test with SF-295 CNS was 48.5%; in the test with SF-539 CNS it was -36.9% (active); in the test with UACC-257 melanoma it was 14.8%; in the test with M14 melanoma it was 8.06% (active).

As to `O=C1c2c(c3c4ccc(Br)cc4oc3c3[nH]c4ccccc4c23)C(=O)N1O`, the growth was 38.4% with DU-145 prostate; 30.4% in the test on K-562 leukemia; 1.92% (active) with MALME-3M melanoma; 80.1% in the test on MDA-MB-231 breast; 31.7% with RXF 393 renal; 13.9% in the test on SF-268 CNS. In addition, the growth was 34.4% with SF-295 CNS, 7.26% (active) in the test with SF-539 CNS, 83.6% in the test on UACC-257 melanoma and 30.9% in the test with M14 melanoma.

Regarding `CCCc1cc(NC)nc(S(=O)(=O)CC)n1`, the growth in the test with DU-145 prostate is 109%; with K-562 leukemia, 97.7%; with MALME-3M melanoma, 110%; in the test with MDA-MB-231 breast, 109%; in the test on RXF 393 renal, 108%; in the test with SF-268 CNS, 98.4%. The growth with SF-295 CNS is 99.9%; with SF-539 CNS, 100%; with UACC-257 melanoma, 106%; in the test with M14 melanoma, 99.8%.

Consider `Cc1cccc2c1NC(=O)C2(c1ccc(O)cc1)c1ccc(O)cc1`, for which the growth in the test with DU-145 prostate was 84.6%; in the test with K-562 leukemia it was 99.9%; in the test with MALME-3M melanoma, 93.1%; in the test on MDA-MB-231 breast it was 86.3%; in the test on RXF 393 renal it was -11.2% (active); with SF-268 CNS, 96.7%. For the same compound, the growth in the test on SF-295 CNS was 73.1%; with SF-539 CNS it was 95.2%; in the test with UACC-257 melanoma, 79.4%; in the test with M14 melanoma, 94.4%.

For the compound `CCCCCCCCCCCCCCCCCCOc1ccccc1CC(=O)NCC[N+]1(C)CCCC1`, the growth in the test on DU-145 prostate was 56.8%; in the test with K-562 leukemia, 36.9%; with MALME-3M melanoma it was 52.4%; in the test on MDA-MB-231 breast it was 43.1%; with RXF 393 renal it was 4.86% (active); in the test with SF-268 CNS it was 31%. In addition, the growth in the test on SF-295 CNS was 86.5%; in the test on SF-539 CNS, 82.1%; in the test with UACC-257 melanoma, 93.2%; in the test with M14 melanoma it was 65.8%.

`CC(O)c1cnc(/C=C2\SC(=S)N(Cc3ccccc3)C2=O)s1` (stereo not given): the growth in the test on DU-145 prostate was 53.2%; in the test on K-562 leukemia it was 18%; in the test on MALME-3M melanoma, 90.8%; in the test with MDA-MB-231 breast, 84.9%; in the test with RXF 393 renal, 73.6%; in the test with SF-268 CNS, 84.3%. Moreover, the growth in the test with SF-295 CNS was 102%; in the test on SF-539 CNS, 91.9%; in the test on UACC-257 melanoma it was 72.8%; in the test on M14 melanoma, 66.5%.

As for `C#Cc1cccc(Nc2ncnc3ccc(-c4cncc(NS(C)(=O)=O)c4)cc23)c1`, the growth in the test on DU-145 prostate is 28.3%; in the test with K-562 leukemia, 37.2%; in the test with MALME-3M melanoma, 33.2%; in the test on MDA-MB-231 breast, 23.7%; in the test on RXF 393 renal, 7.78% (active); with SF-268 CNS, 24.1%. Also, the growth in the test on SF-295 CNS was 37.6%; in the test on SF-539 CNS it was 17%; in the test with UACC-257 melanoma, 37.4%; with M14 melanoma, 47%.

On to `O=C(Cc1ccccc1)Nc1nc(O)c(/C=C2\C(=O)C=Cc3ccccc32)s1`, for which the growth with DU-145 prostate is 104%; in the test on K-562 leukemia, 100%; in the test on MALME-3M melanoma it was 106%; in the test on MDA-MB-231 breast it was 98.1%; in the test on RXF 393 renal, 111%; with SF-268 CNS, 99.2%. Further, the growth in the test with SF-295 CNS was 103%; in the test with SF-539 CNS, 102%; in the test on UACC-257 melanoma it was 106%; in the test with M14 melanoma, 89.7%.

With `CC(C)(C)n1cc(-c2ccnc(NCCCNS(=O)(=O)c3ccc(F)cc3)c2)c(-c2cccc(F)c2)n1`, the growth is 77.7% with DU-145 prostate; 18.1% in the test with K-562 leukemia; 85.4% in the test on MALME-3M melanoma; 75.6% in the test with MDA-MB-231 breast; 68% in the test with RXF 393 renal; 74.3% in the test on SF-268 CNS. For the same compound, the growth with SF-295 CNS is 74%; with SF-539 CNS, 68.7%; in the test on UACC-257 melanoma, 89.2%; in the test on M14 melanoma it was 53.8%.

Turning to `COc1ccc(/C=N/NC(=O)CCN2c3ccccc3Sc3ccccc32)cc1`, the growth is 102% in the test on DU-145 prostate; 24% with K-562 leukemia; 71.7% in the test with MALME-3M melanoma; 76.6% in the test on MDA-MB-231 breast; 66.6% in the test with RXF 393 renal; 96.7% in the test with SF-268 CNS. The growth was 68.8% in the test on SF-295 CNS, 85.2% with SF-539 CNS, 99.8% in the test on UACC-257 melanoma and 65.4% in the test on M14 melanoma.

In the case of `CN(C)CCCn1c2c(c3ncccc3c1=O)C(=O)c1ccccc1-2`, the growth in the test with DU-145 prostate was 39.3%; in the test on K-562 leukemia, 24.7%; with MALME-3M melanoma it was 61.9%; with MDA-MB-231 breast, 63.6%; with RXF 393 renal, 57.3%; with SF-268 CNS, 42.3%. Also, the growth in the test with SF-295 CNS was 50.7%; in the test with SF-539 CNS, 21%; in the test with UACC-257 melanoma it was 72.8%; with M14 melanoma, 48.6%.

Take `C=CCc1c(O)c(C(=O)/C=C/c2ccc(Cl)cc2)c(OC)c2ccoc12`: the growth with DU-145 prostate was 78.5%; with K-562 leukemia, 47.2%; in the test with MALME-3M melanoma it was 34.6%; with MDA-MB-231 breast, 49.4%; with RXF 393 renal it was 21.9%; with SF-268 CNS, 53.8%. Moreover, the growth is 33.1% with SF-295 CNS, 50.7% with SF-539 CNS, 39.4% in the test with UACC-257 melanoma and 58.3% in the test with M14 melanoma.

With `O=C1/C(=C/c2ccc(Cl)c(Cl)c2)CN(C(=O)C(Cl)Cl)C/C1=C\c1ccc(Cl)c(Cl)c1`, the growth is -76.1% (active) in the test on DU-145 prostate; 0.245% (active) with K-562 leukemia; -57.6% (active) in the test with MALME-3M melanoma; -34.2% (active) in the test on MDA-MB-231 breast; -80% (active) with RXF 393 renal; -64.7% (active) in the test with SF-268 CNS. The growth in the test with SF-295 CNS was -79.7% (active); with SF-539 CNS it was -93.2% (active); in the test on UACC-257 melanoma it was -11.4% (active); in the test with M14 melanoma, -66.9% (active).

On to `COCCn1c(-c2csc(-c3cn(C)c4ccc(OC)cc34)n2)cc2cccnc21`, for which the growth is 62.7% in the test with DU-145 prostate; -25.5% (active) with K-562 leukemia; 106% in the test on MALME-3M melanoma; 43.6% in the test with MDA-MB-231 breast; 52.3% in the test with RXF 393 renal; 64.1% in the test with SF-268 CNS. Besides, the growth in the test with SF-295 CNS is 58.9%; in the test with SF-539 CNS it was 58.9%; with UACC-257 melanoma it was 54.5%; in the test with M14 melanoma it was 44.2%.

The record behind these values is PubChem BioAssay (NCI).
